Among all 350,000 compounds or so, about 9,900 (2.8%) were called active. Inconclusive results (about 15%) are left out. The call rests on the fitted dose curve; in most records, active means well fitted activation curve with a large enough effect; inconclusive means small, poorly fitted or top-dose-only effect; inactive means no such curve, though single readings can be large or run the other way. The list comes from a sample in which actives are over-represented; it also holds similar structures and randomly drawn compounds. Where a call stands in place of a potency, no number is given.
Potency means the concentration at half of the fitted maximal effect.

A short description of the test: A quantitative high throughput screen for small molecules that induce DNA re-replication in MCF 10a normal breast cells. Further: nearly all actives have a fitted effect of over 50% in size. The note with it: MCF 10A DNA re-replication, Hoechst nuclear intensity, 48 h; series mostly up to 46.1 µM. An excerpt: H Molecular Libraries Probe Production Network [MLPCN]
NIH Chemical Genomics Center [NCGC]
Assay Provider: Melvin DePamphilis, NICHD, NIH
Eukaryotic cells normally restrict genome duplication to once per cell division. When this process is aberrant, DNA re-replication occurs when cells reinitiate DNA replication before the first round of replication is complete. DNA re-replication induces the DNA damage response, arrests cell proliferation, and triggers apoptosis. The cell cycle components cyclin A, Cdt-1, Cdc6 and geminin are critical regulators of this process and their misregulation results in DNA re-replication in normal and cancer cells. To identify compounds that induce re-replication in normal cells, an image-based assay was used to measure DNA content of nuclei, as detected by the fluorescent DNA binding dye, Hoechst. Cell nuclei were imaged by a fluorescence scanning plate imager and compounds that induce DNA re-replication were identified by the increase of nuclei with elevated fluorescence intensity
For screening, 250 cells in 5 uL/well were dispensed into black clear 1536-well plates (Aurora) using a solenoid-based dispenser. Following transfer of 23 nL compound or DMSO vehicle by a pin tool, the plates were incubated 48 hr at 37 C and 5% CO2. After addition of 1 uL/well Hoescht stain, the plates were incubated 40 min at 37 C, 5% CO2 and total intensity of fluorescent objects (nuclei) were enumerated by an Acumen Explorer Ex3 (TTP LabTech) fluorescence scanning plate imager (405 nm excitation, 500-530 nm emission).
Keywords: NIH Roadmap, MLPCN, MLI, MLSMR, qHTS, NCGC, DNA replication, cancer
Take `Cc1cc(S(=O)(=O)c2cc3ccc(O)c(C)c3oc2=O)ccc1F`: the Potency is 10.3 µM (active). In the case of `CCN(CC)c1ccc(/C=N/Nc2nc(C)cc(=O)[nH]2)cc1`, the Potency entry is “inactive”.

As to `Cc1nnc(NC(=O)/C=C/c2ccco2)s1`, the Potency entry is “inactive”. With `O=C(Nc1cccnc1)c1ccc(Cl)cc1[N+](=O)[O-]` the entry was “inactive”. For the compound `CCCCc1ccc(NS(=O)(=O)c2cccc(C(=O)N3CCCN(C)CC3)c2)cc1`, the Potency entry is “inactive”. Regarding `O=C(Nc1nnc(SCc2c(Cl)cccc2Cl)s1)C1CCCO1` (centres undefined), the Potency is 11.6 µM (active). For the compound `CCOC(=O)C1=CN(Cc2ccc(Br)cc2)S(=O)(=O)NC1C` (centres undefined), the Potency result is “inactive”. For `Fc1ccc2cnc(-c3ccccc3)cc2c1`, the Potency entry is “inactive”. Take `CCN1CCN(C(=O)CSc2ccc(C)cc2)CC1`: the Potency result was “inactive”. On to `COc1cc2ccccc2cc1C(=O)Nc1ccc(NC(=O)c2cccs2)cc1`, for which the Potency entry is “inactive”. With `COc1ccc(OC)c(Nc2nc(-c3ccc(O)c(O)c3)cs2)c1`, the Potency was 8.2 µM (active). Turning to `COc1cc(OC)cc(C(=O)NCC(=O)OCC(=O)NC(C)CCc2ccccc2)c1` (centres undefined), the Potency result is “inactive”.

Consider `CCOC(=O)C1CCN(c2ncnc3c2oc2ccc(Br)cc23)CC1`, for which the Potency was 20.6 µM (active). In the case of `COc1cccc(C(=O)Nc2nc3ccc(S(C)(=O)=O)cc3s2)c1`, the Potency result was “inactive”. The figure for `Cc1cccc(-n2ncc(Cl)c(Cl)c2=O)c1` is 3.26 µM (active). Turning to `COc1ccc(/C=N/S(=O)(=O)c2ccccc2)cc1OC`, the Potency entry was “inactive”. As to `C[C@H]1COC(=O)[C@H](CC(=O)OC(C)(C)C)C/C=C\C[C@@H](CC(=O)N[C@H](CO)Cc2ccccc2)C(=O)N1`, the Potency entry was “inactive”.

Regarding `O=C(Nc1ccc(F)cc1)C1CCN(C(=O)c2ccc([N+](=O)[O-])cc2)CC1`, the Potency entry is “inactive”.

With `CC(C)(C)OC(=O)Nc1ccc([C@@H](NC(=O)OC(C)(C)C)C(=O)OC(C)(C)C)cc1`, the Potency result was “inactive”. Turning to `Cc1ccc(-c2nn(-c3ccccc3)cc2C(=O)Nc2cccc(S(=O)(=O)N3CCOCC3)c2)cc1`, the Potency result is “inactive”. For `COc1cccc(NC(=O)COC(=O)c2ccc3ccccc3n2)c1`, the Potency entry was “inactive”. For `COc1cc(C(=O)CCc2ccc3c(c2)OCO3)cc(OC)c1OC`, the Potency result is “inactive”. As to `Cc1ccc(NC(=O)CCC(=O)N2CCC(c3ccccc3)=N2)cc1S(=O)(=O)N1CCCCC1`, the Potency was 18.4 µM (active). As for `COc1ccccc1C(=O)N(C1=NC(C)CS1)c1ccc(Cl)cc1` (centres undefined), the Potency entry is “inactive”. For `COc1ccccc1C(=O)CSc1cccc[n+]1[O-]`, the Potency result was “inactive”. Turning to `CCN(CC)S(=O)(=O)c1ccc(OC)c(NC(=O)CCc2c(C)noc2C)c1`, the Potency entry was “inactive”. With `C/C(=N\NC(=O)Cc1ccc(Cl)cc1)c1ccccn1`, the Potency result is “inactive”.

With `CCOC(=O)c1sc2nc(SC)nc(-c3ccccc3)c2c1N`, the Potency result was “inactive”. With `O=C(COC(=O)CNC(=O)C1CCCCC1)NCc1ccccc1`, the Potency result is “inactive”. For the compound `COCc1cc(C)nc2sc(C(=O)NC3CCCCC3)c(N)c12`, the Potency entry is “inactive”.

On to `NC(N)=N/N=C/c1ccc(Cl)c([N+](=O)[O-])c1`, for which the Potency result is “inactive”. On to `O=C(OCc1ccccc1)c1ccc(O)cc1`, for which the Potency result is “inactive”. For `COc1ccc(OC(C)C(=O)NCCc2nc3ccccc3[nH]2)cc1` (centres undefined), the Potency result was “inactive”. As for `CCS(=O)(=O)C1=NSC2=NC(=O)/C(=C\c3cc(C)n(-c4cccc(OC)c4)c3C)C(=N)N21`, the Potency was 5.8 µM (active). Turning to `CC(=O)n1cc([C@@H]2C=C(C(=O)N3CCN(Cc4ccc5c(c4)OCO5)CC3)O[C@H](OCc3ccc(CO)cc3)C2)c2ccccc21`, the Potency was 13 µM (active). The entry for `COc1cc(NS(=O)(=O)c2ccc(NC(=S)NC(=O)c3ccccc3)cc2)nc(OC)n1` is “inactive”; for `Cc1ccc(C(=O)Nc2ccc3c(c2)OCCO3)cc1S(=O)(=O)N1CCOCC1` it is “inactive”; for `CCc1nc2sc(C(=O)O)c(N)c2c2c1CCCC2` it is “inactive”. With `CS(=O)(=O)Nc1ccc(C2=NN(S(C)(=O)=O)C(c3cccs3)C2)cc1` (centres undefined) the entry was “inactive”; with `COc1ccc(CNC(=O)CN2C(=O)c3ccccc3S2(=O)=O)cc1`, “inactive”; with `O=c1c(Cl)c(NC2CC2)cnn1-c1ccccc1`, “inactive”.

Take `CC(/C=N/NC(=O)c1cc(-c2ccc3ccccc3c2)n[nH]1)=C\c1ccco1`: the Potency is 7.31 µM (active). As to `Cc1ccccc1C1CC(c2cccs2)=NN1S(C)(=O)=O` (centres undefined), the Potency entry was “inactive”. Turning to `Cc1ccc2c(c1)C1C[N+](C)(CC(=O)c3ccccc3)CCC1N2C(=O)c1ccccc1Cl` (centres undefined), the Potency entry is “inactive”. For `O=C(Nc1c(Br)cc2c(c1Br)Cc1ccccc1-2)C(F)(F)F`, the Potency result is “inactive”. Take `COc1ccc(NC(=O)/C(C#N)=C\c2cc(OC)c(OCc3ccc(C(=O)O)cc3)cc2Br)cc1`: the Potency is 16.4 µM (active). Take `Cc1cc(NC(=O)CSc2nc3ccccc3n2CC(C)C)no1`: the Potency entry was “inactive”. Regarding `CCCNC(=S)NC1CC2CCCC(C1)N2CC(C)C` (centres undefined), the Potency was 14.6 µM (active). Turning to `COc1cccc(/C=N/Nc2cc(C)nc(-c3ccccc3O)n2)c1O`, the Potency entry was “inactive”. On to `CC(C)OC(=O)CN1C(=O)c2ccccc2C1=O`, for which the Potency result is “inactive”. The entry for `CSCCC(NS(=O)(=O)c1ccc(C)cc1)C(=O)N(C)CC(=O)Nc1ccccc1Br` (centres undefined) is “inactive”; for `C/C(=N\NC(=O)c1ccoc1C)c1ccccc1O` it is 7.31 µM (active). For the compound `CN(c1ccccc1)S(=O)(=O)c1cc(C(=O)OCC(=O)N2CCN(C(=O)c3ccco3)CC2)ccc1Cl`, the Potency result is “inactive”.

Regarding `CC1CC(=NNC(=O)C2COc3ccccc3O2)CC(C)(C)C1` (centres undefined), the Potency result was “inactive”.

Consider `Cc1ccc(CNC(=O)COc2ccc(S(=O)(=O)NC(C)C)cc2)cc1`, for which the Potency entry was “inactive”. With `COc1ccc(C2=NN(C(=O)c3ccccc3C(=O)O)C(c3ccccc3O)C2)cc1` (centres undefined) the entry was “inactive”. On to `COc1ccc(Sc2nc(-c3ccccc3)ncc2OC)cc1`, for which the Potency result is “inactive”.

As to `COc1ccc(Nc2oc(-c3ccccc3Cl)nc2C#N)cc1`, the Potency is 2.59 µM (active). Regarding `COc1ccc(C(=O)NCC2CCCCC2)cc1S(=O)(=O)N1CCCC1`, the Potency result was “inactive”. In the case of `O=C(NCc1ccccc1CN1CCCC1)c1cccc(S(=O)(=O)Nc2ccc(F)cc2)c1`, the Potency result is “inactive”. The entry for `O=C1C=C(c2cc(C(F)(F)F)cc(C(F)(F)F)c2)C[C@@H](c2ccc3c(c2)OCO3)C1` is “inactive”; for `O=C(N/N=C/c1cccnc1)c1cc2ccccc2cc1O` it is “inactive”; for `CC(C)=CCc1ccc(O)c(=O)cc1C(C)C` it is 20.6 µM (active). With `O=C1/C(=C/c2ccc3c(c2)OCO3)CCC/C1=C\c1ccc2c(c1)OCO2`, the Potency is 14.6 µM (active). As for `CCc1ccccc1OCC(=O)Nc1ccc2c(c1)OCCO2`, the Potency result was “inactive”.

For the compound `CCCc1nc2c(c(=O)c3ccccc3n2C)c(=O)n1-c1cc(C)cc(C)c1`, the Potency entry was “inactive”. For the compound `Nc1cc(=O)n(Cc2ccccc2)c(=O)n1Cc1ccccc1`, the Potency entry was “inactive”. With `Cc1nnc(NC(=O)c2ccc3nccnc3c2)s1` the entry was “inactive”.

Regarding `O=C(c1cn(-c2ccccc2)nc1-c1cccnc1)N1CCN(S(=O)(=O)c2ccccc2F)CC1`, the Potency entry was “inactive”. Regarding `COc1ccccc1-c1nnc(-c2ccc(F)cc2)o1`, the Potency result is “inactive”.

`Cc1noc(C)c1C(=O)N1CCOCC1`: the Potency entry is “inactive”. Regarding `NC(=O)NCCCC(=O)O`, the Potency result was “inactive”. Consider `COc1ccc(OC)c(/C=C/C(=O)OCC(=O)Nc2ccc3c(c2)OCCO3)c1`, for which the Potency was 20.6 µM (active). For the compound `COc1ccccc1N1N=C(c2cccs2)CC1c1ccccc1` (centres undefined), the Potency result is “inactive”. For `CCN1C[C@@H]2[C@@H]3C(=O)N(Cc4ccccc4)C(=O)[C@@H]3[C@](C)(C1=O)N2C(=O)c1ccc(C(C)(C)C)cc1`, the Potency entry was “inactive”. With `O=C(NN=Cc1ccc([N+](=O)[O-])cc1)C1CC1` the entry was “inactive”; with `Cc1ccc(NC(=O)[C@H](Cc2ccccc2)NC(=O)C2CCNCC2)cc1`, “inactive”; with `CCC1=Nc2cc(C(=O)NCCN3CCCC3)ccc2Sc2ccc(C)cc21`, “inactive”. With `CCC(C(=O)N1CCN(S(=O)(=O)c2sc(C(=O)O)c(C)c2C(=O)O)CC1)c1ccccc1` (centres undefined) the entry was “inactive”. Turning to `O=C(Nc1ccccc1)Nc1nc2ccccc2s1`, the Potency entry is “inactive”.

On to `COc1ccc(-c2oc(/N=C/N3CCCC3)c(C#N)c2-c2ccc(OC)cc2)cc1`, for which the Potency entry is “inactive”. As for `Cc1c(C(=O)N2CCCc3ccccc32)sc2nc(-c3ccccc3)cn12`, the Potency entry was “inactive”. In the case of `CCN=C1SC(CC(=O)Nc2ccc(C)cc2)C(=O)N1CC` (centres undefined), the Potency result is “inactive”. With `O=C1CCCc2c1nc(-c1cccc(Cl)c1)n2O` the figure was 1.46 µM (active); with `CC1=CC(=NNS(=O)(=O)c2ccc([N+](=O)[O-])cc2)CC(C)(C)C1`, “inactive”. Regarding `CC1Cc2ccccc2N1S(=O)(=O)c1cccc(C(=O)OCC(=O)N2CCOCC2)c1` (centres undefined), the Potency result was “inactive”.

For `CC[C@]12c3[nH]c4ccc(OC)cc4c3CCN1C(=O)C(CC(=O)NCCN1CCOCC1)C[C@@H]2C(=O)N1CCN(C(=O)C2CC2)CC1` (some centres undefined), the Potency entry was “inactive”.

Consider `CCOc1ccc(NC(=O)CN(C)C(=O)CSc2ccccc2)cc1OCC`, for which the Potency result is “inactive”. Take `Cn1cccc1C(=O)OCC(=O)NCCc1ccccc1`: the Potency result was “inactive”. With `CCC(=O)N1CCN(c2ccccc2NC(=O)COc2cccc(C)c2C)CC1` the entry was “inactive”; with `COc1cccc(/C=N/Nc2ncc(C(F)(F)F)cc2Cl)c1O`, 1.46 µM (active). For the compound `C/C(CC(=O)Nc1ccc(N(C)C)cc1)=N\NC(=O)c1ccccc1F`, the Potency result was “inactive”. With `COc1ccc(/C=C/C(=O)Nc2cccnc2)cc1OC` the entry was “inactive”. The entry for `O=C(c1ccccc1)c1ccc(OCC(O)CN2CCCC2)cc1` (centres undefined) is “inactive”; for `Cc1ccc(Nc2c(O)nc[nH]c2=O)cc1C` it is “inactive”; for `Cn1cc(/C=C/c2nc3ccccc3c(=O)n2-c2cccc([N+](=O)[O-])c2)c2ccccc21` it is “inactive”. Turning to `NC(=O)c1ccc(NC(=O)COC(=O)c2ccc([N+](=O)[O-])cc2)cc1`, the Potency result is “inactive”. With `O=c1c(-c2ccccc2)coc2cc(O)ccc12`, the Potency entry was “inactive”. `COc1ccc(-c2csc(-c3cccs3)n2)cc1OC`: the Potency entry was “inactive”.
